{"source": "PubChem BioAssay (NCATS)", "note": "Records with an inconclusive call do not appear. Active and inactive are the calls of the source. Calls come from the whole dose curve; as a rule, active = well fitted cell-killing curve with a large enough effect; inconclusive = small, poorly fitted or top-dose-only effect, or effect the other way, or another doubt; inactive = no such curve, though single readings can be large or run the other way. Potency is the fitted concentration of half-maximal effect."}
{"test": "Identifying Small Molecule Inhibitors of Pancreatic Cancer Stem Cells (Panc1, Adherent) (AID 1259362);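 for viability, % of control: compound exposure lasted 48 h before the viability read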", "conditions": "Potency: viability; series mostly up to 46.1 µM; viability, % of control: at the top concentration", "from_the_text": "Progenitor-like cancer cells, often referred to as cancer stem cells (CSC), are believed to be the drivers of therapeutic resistance and rapid recurrence. CSCs are postulated to reside in specific niches characterized by low oxygen tension, limited nutrient supply, and high redox load. Selectively targeting CSC, alone or in combination with cytotoxic agents, as a means to produce durable remissions is an appealing concept. Modeling these cells in in vitro setting is an important step in finding new therapies and/or targets. Multiple reports highlight that forcing cells in culture into 3-dimensionaly architectures (spheroids) re-establishes key progenitor-like transcriptional signatures. Pancreatic cancer is among the diseases with the most dismal outlook which is driven, largely, by recurance following front-line therapies. […] In hopes of deriving new insight into the targeting of these pancreatic CSCs we examined three established pancreatic cancer cell lines in cytotoxicity assays versus a collection of approved and investigational drugs. Importantly, we screened these lines as traditional monolayer (2D) and spheroid (3D) formats to gain an appreciation of agents with differential activity.\nMulticellular tumor spheroids from Panc1, MiaPaCa-2, and the primary low-passage tissue culture line SB.06 were seeded in stem cell media (SCM) in nonadherent 6-well plates coated with hydrogel (Corning Life Sciences, Chelmsford, Mass) and pancreatic spheres generated for 14 days before screening. Cells were seeded into 1536-well solid-bottom white tissue culture treated Greiner Bio One Plates (789173-F) using a MultiDrop Combi (Thermofisher Scientific) dispenser and a small sterile cassette. One column was media alone to be used as a :\"no cells\" control. The plates were then covered with sterilized stainless steel gasketed lids from Kalypsys. After allowing cells to attach for 4 hours, 23 nL of test compound or control (negative control DMSO and positive control 9.2 uM Bortezomib-final) were added from a 1536-well polypropylene compound source plate to each well using a 1536 head pin tool from Kalypsys. Cells were then incubated for 48 hours at 37C, 95% relative humidity and 5% CO2. After 48 hours, plates were removed from the incubator and 3 uL of CellTiter-Glo (Promega) was added using an Aurora Flying Reagent Dispenser Bioraptor. Plates were incubated at room temperature for 10 minutes prior to reading the luminescence on the Viewlux (PerkinElmer). The relative luciferase units are used to calculate the percent activity using the activity of DMSO in the cells and no cells columns for normalization of no inhibition and full inhibition respectively."}
{"smiles": "O=c1cc(N2CCOCC2)oc2c(-c3cccc4c3sc3ccccc34)cccc12", "Potency": "23.5 µM (active)"}
{"smiles": "CC1=C(/C=C/C(C)=C/C=C/C(C)=C/C(=O)Nc2ccc(O)cc2)C(C)(C)CCC1", "Potency": "23.5 µM (active)"}
{"smiles": "O=C(Nc1ccccc1-c1cn2c(CN3CCNCC3)csc2n1)c1cnc2ccccc2n1", "viability, % of control": "96.1% (inactive)"}
{"smiles": "O=c1cc(CN2CCOCC2)occ1OCCCCCSc1ccnc2cc(C(F)(F)F)ccc12", "viability, % of control": "72% (inactive)"}
{"smiles": "O=C(Nc1cc(Cl)cc2c1[nH]c1cnccc12)c1cccnc1", "viability, % of control": "73.6% (inactive)"}
{"smiles": "CC(C)(C)C(=O)Oc1ccc2c(c1)nc(NC(=O)c1cccc([N+](=O)[O-])c1)n2CCCO", "viability, % of control": "90.8% (inactive)"}
{"smiles": "c1ccc2c(-c3cnn4cc(-c5ccc(N6CCNCC6)cc5)cnc34)ccnc2c1", "Potency": "20.9 µM (active)"}
{"smiles": "CC(C)(C(=O)NCC(F)(F)C(F)(F)F)C(=O)N[C@@H]1C(=O)Nc2ccccc2-c2ccccc21", "viability, % of control": "128% (inactive)"}
{"smiles": "OC[C@H]1O[C@@H](n2cnc3c2NC=NC[C@@H]3O)C[C@H]1O", "viability, % of control": "93.9% (inactive)"}
{"smiles": "N#Cc1ccc(NC(=O)Nc2ccccc2Br)c2n[nH]nc12", "viability, % of control": "117% (inactive)"}
{"smiles": "NC(CO)(CO)CCc1ccc(Sc2cccc(OCc3ccccc3)c2)cc1Cl", "viability, % of control": "78% (inactive)"}
{"smiles": "O=C(O)CCC1CCC(c2cc(F)ccc2F)(S(=O)(=O)c2ccc(Cl)cc2)CC1", "note": "(stereo not given)", "viability, % of control": "109% (inactive)"}
{"smiles": "CC(C)[C@H](CO)Nc1nc(Nc2ccc(C(=O)O)c(Cl)c2)c2ncn(C(C)C)c2n1", "viability, % of control": "124% (inactive)"}
{"smiles": "O=C1C(Cl)=C(NCCN2CCOCC2)C(=O)c2ncccc21", "Potency": "1.66 µM (active)"}
{"smiles": "COc1cc2ncnc(-n3nc(-c4ccccn4)nc3N)c2cc1OC", "Potency": "18.7 µM (active)"}
